# Test results taken from ChEMBL document CHEMBL1157539, “Thousands of chemical starting points for antimalarial lead identification” (Nature, 2010).
# Key:
# Format in all cases: functional
# Plasmodium falciparum [1] = experiment: GSK_TCMDC: Inhibition of Plasmodium falciparum 3D7 in whole red blood cells, using parasite LDH activity as an index of growth. Test compounds present at 2uM
# Plasmodium falciparum [2] = experiment: GSK_TCMDC: Inhibition of Plasmodium falciparum Dd2 in whole red blood cells, using parasite LDH activity as an index of growth. Test compounds present at 2uM
# HepG2 = experiment: GSK_TCMDC: Percent inhibition of human HepG2 cell line. Test compounds present at 10uM.
smiles,measurement,setting,value
O=C(CC(=O)C(F)(F)F)c1ccccc1[N+](=O)[O-],Inhibition,Plasmodium falciparum [1],97%
same,Inhibition,Plasmodium falciparum [2],95%
same,Inhibition,HepG2,65%
FC(F)(F)c1ccc(CNCC2CCN(Cc3ccc4c(c3)OCO4)CC2)cc1.O=C(O)C(F)(F)F,Inhibition,Plasmodium falciparum [1],80%
same,Inhibition,Plasmodium falciparum [2],12%
same,Inhibition,HepG2,27%
Cc1cc(OCC2CCCO2)c2cc(NC(=O)C(=O)Nc3ccc4nc(C)cc(OCC5CCCO5)c4c3)ccc2n1 (stereo not drawn),Inhibition,Plasmodium falciparum [1],96%
same,Inhibition,Plasmodium falciparum [2],32%
same,Inhibition,HepG2,7%
CCn1cc(C=C2Oc3c(ccc(O)c3CN3CCCCC3)C2=O)c2cc(OC)ccc21,Inhibition,Plasmodium falciparum [1],99%
same,Inhibition,Plasmodium falciparum [2],99%
same,Inhibition,HepG2,0%
COc1cccc(CN2CCN(C(c3ccccc3)c3ccccc3)CC2)c1O.O=C(O)C(=O)O,Inhibition,Plasmodium falciparum [1],99%
same,Inhibition,Plasmodium falciparum [2],98%
same,Inhibition,HepG2,6%
O=C(O)C(F)(F)F.c1cc(CN2CCN(c3ccncc3)CC2)cc(-c2ccc(-c3nc4ccccc4[nH]3)s2)c1,Inhibition,Plasmodium falciparum [1],100%
same,Inhibition,Plasmodium falciparum [2],100%
same,Inhibition,HepG2,59%
O=[N+]([O-])c1ccc(Nc2nc(NCc3ccccc3)nc(N/N=C/c3ccccc3[N+](=O)[O-])n2)cc1,Inhibition,Plasmodium falciparum [1],100%
same,Inhibition,Plasmodium falciparum [2],99%
same,Inhibition,HepG2,18%
Oc1cccc(Nc2nc(NCc3ccccc3)c3ccccc3n2)c1,Inhibition,Plasmodium falciparum [1],95%
same,Inhibition,Plasmodium falciparum [2],99%
same,Inhibition,HepG2,21%
O=C(NC1CCN(Cc2ccccc2)CC1)c1ccc(-c2nc3cc(Cl)c(F)cc3[nH]2)cc1,Inhibition,Plasmodium falciparum [1],100%
same,Inhibition,Plasmodium falciparum [2],100%
same,Inhibition,HepG2,13%
Oc1ccc(Cl)cc1CN1CCC2(CCCN(CC3CCC3)C2)C1 (stereo not drawn),Inhibition,Plasmodium falciparum [1],100%
same,Inhibition,Plasmodium falciparum [2],94%
same,Inhibition,HepG2,5%
CCC(CN1C(=O)C(c2ccccc2)(c2ccccc2)N=C1N)c1ccccc1.O=CO (stereo not drawn),Inhibition,Plasmodium falciparum [1],98%
same,Inhibition,Plasmodium falciparum [2],98%
same,Inhibition,HepG2,11%
